# Screening results deposited in PubChem BioAssay by National Center for Advancing Translational Sciences (NCATS).
# The list is not random: actives were taken first. Their share in the collection is about 6.5%.
# HCMV antiviral = human cytomegalovirus inhibition | HFF cells, HCMV-luciferase reporter, 72 h; stronger effect = lower value | activity change, negative = inhibition, % at 57.5 µM | 410,000 compounds, 4.5% hits; in the data active = activity change below about -60%; inconclusive = no clear call, values can overlap the other calls; inactive = above about -39%
#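 Screen run at 2 compound doses on HFFs infected with reporter HCMV, MOI 1 PFU/cell. Luciferase activity from cell lysates at 72 h post infection gave inhibition relative to buffer-only and Salinomycin wells.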
# Vaccinia Venus = vaccinia inhibition (Venus reporter); Potency, µM (series often up to 36.5 µM), for inactives: at the top dose activity change, negative = inhibition, most hits filed as inhibitors; Vaccinia virus Venus reporter expression, fluorescence; 330,000 compounds, 0.46% hits; calls by dose curve; tested in A549 cells; also: potency is read from the fitted curve at half-maximal effect; nearly all actives have a fitted effect of over 30% in size
# FMDV antiviral = antivirals against foot and mouth disease virus | AID 1159524 | 410,000 compounds, 1.2% hits | FMDV antiviral cell-based qHTS | Potency, µM (titrated, usually from 57.9 µM), for the others: at the top dose activity change, negative = inhibition, usual class: inhibitors; calls by dose curve; tested in HEK293T cells; also: read-out not given here; potency is read from the fitted curve at half-maximal effect; nearly all actives have a fitted effect of over 45% in size
# Lassa entry inh = blocks Lassa virus binding to or entry into cells | Lassa virus pseudotype entry inhibition, cell reporter | Potency, µM (top dose mostly 37.9 µM), inactives show at the highest dose activity change, negative = inhibition, usual class: inhibitors | 300,000 compounds, 1.2% hits | AID 540256; calls by dose curve; tested in HEK293 cells; also: potency is read from the fitted curve at half-maximal effect; nearly all actives have a fitted effect of over 50% in size
# MARV entry inh = inhibitors of Marburg virus binding or cell entry. Marburg virus pseudotyped entry inhibition, cell reporter. Potency, µM (titrated, usually from 37.8 µM), inactives show top-dose activity change, negative = inhibition, hits mostly inhibitors. 300,000 compounds, 1.8% hits. AID 540276; calls by dose curve; tested in HEK293 cells; also: potency is read from the fitted curve at half-maximal effect
# VACV mCherry inh = inhibitors of vaccinia virus infection (mCherry reporter signal); 310,000 compounds, 0.63% hits; Vaccinia virus mCherry reporter infection, fluorescence; Potency, µM (highest dose often 36.5 µM), without a hit: top-dose activity change, negative = inhibition, most hits filed as inhibitors; AID 720579; calls by dose curve; tested in A549 cells; also: potency is read from the fitted curve at half-maximal effect; nearly all actives have a fitted effect of over 35% in size
# The depositor's hits bear a star; i = inactive; ? = inconclusive; . = no result shown; ! = not confirmed by another sample; [ ] = remark or other dose. % is scaled to controls: 0 for no effect and ±100 for the full control effect.
SMILES,HCMV antiviral,Vaccinia Venus,FMDV antiviral,Lassa entry inh,MARV entry inh,VACV mCherry inh
NC(=O)CNCCC(c1ccccc1)c1ccccc1,-9.3,-15.3%,-9.1%,-1.5%,11.2µM*!,-19.0%
c1ccc2c(CN3CCCCCC3)c[nH]c2c1,-77.2*,.,0.0%,-14.9%,?,.
CCOc1ccc(NC(=O)CN(c2ccc(Cl)cc2C)S(=O)(=O)c2ccccc2)cc1,-69.4*,?,-0.7%,?,?,?
CCOc1cc(CN2CCN(c3cccc(C(F)(F)F)c3)CC2)ccc1OC,30.7,-11.6%,.,-15.3%,?,-20.6%
CN1C(=O)C(C)(C)c2cc(S(=O)(=O)NCc3ccc(C(=O)Nc4ccc(Cl)cc4)cc3)ccc21,?,-24.3%,31.6µM*,?,.,-0.6%
Cc1ccccc1C1=NC(C)(CC(=O)NCCOc2ccccc2)ON1C (stereo not given),-7.9,.,.,.,.,.
COc1cccc(C(c2nnnn2Cc2ccccc2)N2CCC(n3c(=O)[nH]c4ccccc43)CC2)c1OC (stereo not given),-70.0*,-24.1%,-29.0%,.,.,-10.7%
C[C@H](NC(=O)OCc1ccccc1)C(=O)OCN1C(=O)c2ccccc2C1=O,.,.,.,.,-5.7%,.
COC(=O)c1ccc([C@H]2CC(=O)O2)cc1,38.8,?,-23.3%,.,.,11.2µM*
CC(CN(C)C)CN1c2ccccc2CCc2ccccc21 (stereo not given),?,?,?,?,13µM*,-27.4%
NS(=O)(=O)c1ccc(CCNC(=O)CN2CCC(Cc3ccccc3)CC2)cc1,-76.1*,-17.0%,-30.1%,-16.0%[46.1 µM],?,-6.9%
Cc1cccc(NC(=O)Cn2nc(N3CCN(c4ccccc4)CC3)ccc2=O)c1C,-18.8,5.8%,-18.9%,?,.,-10.3%
CC1CC(C)CN(C(=O)c2nn(C)c3c2CSc2ccccc2-3)C1 (stereo not given),-12.9,-26.4%,-3.8%,.,.,i
Cc1ccc(/C=C2/SC(=S)N(CCC(=O)N3CCN(C)CC3)C2=O)cc1,-74.1*,-6.4%,16.3%,2.8%,?,-8.6%
C=CCn1c(SCc2c(C)noc2C)nc2sc3c(c2c1=O)CCCC3,-12.0,.,-0.9%,?,20.6µM*,.
COc1ccc([C@]23Cc4cc(C#N)ccc4[C@H](O2)c2c(cc(-c4ccccc4)oc2=O)O3)cc1,.,.,.,.,7.0%[14.2 µM],.
O=C(c1ccc([N+](=O)[O-])s1)N1CCN(c2ccccc2)CC1,-96.5*,?,-10.6%,.,3.3%,-25.0%
CC(C)Cn1c(N)c(C(=O)NCC2CCCO2)c2nc3ccccc3nc21 (stereo not given),-20.0,10µM*,?,-26.5%,?,10µM*
COc1ccc(-c2coc3ncnc(N)c23)cc1,.,.,.,4.4%,.,.
COc1ccc(N(CC(=O)Nc2ccc(OC)cc2OC)S(=O)(=O)c2ccccc2)cc1,-64.6*,?,-3.0%,?,?,-28.7%
COc1ccccc1N1CCN(C(=O)c2ccc3nc(-c4ccco4)c(-c4ccco4)nc3c2)CC1,-7.8,?,?,?,20.6µM*,11.2µM*
Cc1cc2oc(C(=O)Nc3ccc(S(=O)(=O)N(C)Cc4ccccc4)cc3)cc(=O)c2cc1C,-3.9,-12.5%,5.4%,-0.6%[46.1 µM],0.0%[46.1 µM],-15.0%
Cc1ccc(OCCN2CCN(C(=O)CCC(=O)Nc3nnc(C)s3)CC2)cc1,-101.2*,-5.2%,?,-14.3%,-2.6%[46.1 µM],-14.5%
O=C(Cn1c(SCCOc2ccccc2)nc2ccccc21)N1CCOCC1,1.1,-3.4%,-29.5%,14.0%[46.1 µM],-2.1%[46.1 µM],-7.5%
O=c1c(Cl)c(Cl)cnn1Cc1ccccc1Cl,-101.0*,?,25.1µM*,13µM*,6.51µM*,?
SMILES,HCMV antiviral,Vaccinia Venus,FMDV antiviral,Lassa entry inh,MARV entry inh,VACV mCherry inh
Cc1ccc2nc(-c3ccncc3)c(Nc3ccccc3C)n2c1,?,-22.5%,-24.3%,-9.4%[46.1 µM],-9.5%[46.1 µM],-21.0%
CN(C)c1ccc(NC(=O)/C=C/c2c(Cl)cccc2Cl)cc1,?,6.3%,22.0%,?,?,28.2µM*
CCc1ccccc1NC(=O)CSc1nnc(-c2cc(OC)c(OC)c(OC)c2)o1,11.1,-13.7%,-24.8%,5.6%[46.1 µM],9.3%[46.1 µM],-18.6%
Cc1cc(C)c2c(CN(Cc3ccccc3)Cc3ccccc3)cc(=O)oc2c1,?,0.6%,-9.0%,22.3µM*,.,i
O=C(CCN1CCCCC1)Nc1cccc(Cl)c1,-13.6,-17.4%,-21.4%,0.9%,11.5%,-17.2%
CN1CCN(C(=O)CCN2C(=O)/C(=C/c3ccccc3Cl)SC2=S)CC1,-84.7*,55.9%,-28.4%,-29.8%[46.1 µM],?,-0.5%
Cc1ccsc1/C=C1\C(=O)NC(=S)N(C)C1=O,-101.5*,.,31.6µM*,.,.,.
